Screening results: PubChem BioAssay, National Center for Advancing Translational Sciences (NCATS)
Hits are enriched below; roughly 19% of the tested compounds scored in any of these assays.
VP16 counter = counter-screen for ROR gamma inhibitors: Gal4-VP16 reporter. Drosophila S2 Gal4-VP16 UAS-luciferase, luminescence, 20 h. Potency, µM (titrated, usually from 53.6 µM), hits mostly inhibitors. hit rate 3.5% among 310,000. AID 2546;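 also: Gal4-VP16 expression switched on by copper sulfate through the metallothionein promoter; nearly all actives have a fitted effect of over 50% in size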
TDP1 inh = blocks human tyrosyl-DNA phosphodiesterase 1; Q9NUW8; recombinant TDP1, AlphaScreen DNA substrate cleavage; Potency, µM (series often up to 130 µM), most hits filed as inhibitors; hit rate 0.28% among 350,000; AID 485290; also: nearly all actives have a fitted effect of over 40% in size
Target sequence (Q9NUW8 whole entry, looked up): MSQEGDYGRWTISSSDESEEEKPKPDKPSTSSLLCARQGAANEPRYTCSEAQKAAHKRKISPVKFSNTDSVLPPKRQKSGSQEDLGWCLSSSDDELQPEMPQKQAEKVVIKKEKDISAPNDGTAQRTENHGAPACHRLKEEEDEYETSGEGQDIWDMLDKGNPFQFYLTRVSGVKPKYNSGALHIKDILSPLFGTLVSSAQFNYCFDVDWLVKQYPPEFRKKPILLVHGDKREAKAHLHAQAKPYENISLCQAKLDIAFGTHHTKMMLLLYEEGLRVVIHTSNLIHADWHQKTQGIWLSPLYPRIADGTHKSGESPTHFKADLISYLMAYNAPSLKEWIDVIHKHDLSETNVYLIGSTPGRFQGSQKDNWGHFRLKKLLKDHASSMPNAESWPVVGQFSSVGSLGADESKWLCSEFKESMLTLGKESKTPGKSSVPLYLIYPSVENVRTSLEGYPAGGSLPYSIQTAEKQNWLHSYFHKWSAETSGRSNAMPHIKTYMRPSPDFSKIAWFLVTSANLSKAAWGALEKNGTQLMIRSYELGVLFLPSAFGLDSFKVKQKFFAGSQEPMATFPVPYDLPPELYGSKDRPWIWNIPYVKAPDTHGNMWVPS
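Recombinant human Tdp1 (E. coli-expressed, 1 nM final) preincubated with compounds 15 min at room temperature, then 5'-biotin/3'-phosphotyrosine-FITC DNA substrate (15 nM final) added for 5 min. AlphaScreen beads (10 ug/ml final) added 10 min; cleavage lowers signal.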
RORgamma inh = blocks mouse ROR gamma transcriptional activity; P51450; Drosophila S2 Gal4-RORgamma UAS-luciferase reporter, 20 h; Potency, µM (titrated, usually from 53.6 µM), hits mostly inhibitors; hit rate 5.4% among 310,000; AID 2551; also: nearly all actives have a fitted effect of over 60% in size
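Using a luciferase readout, inhibitors were identified by reduced reporter activity in Drosophila cells coexpressing a copper-inducible Gal4–ROR gamma fusion and UAS-driven Photinus luciferase, incubated 20 hr after 700 uM copper sulfate.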
DT40 TDP1 no CPT = qHTS for Inhibitors of human tyrosyl-DNA phosphodiesterase 1 (TDP1): qHTS in cells in absence of CPT; Potency, µM (doses to about 46.2 µM), hits mostly inhibitors; AID 686978, 2013; DT40 Tdp1-/- hTDP1 cells, no CPT, ATP luminescence, 48 h; hit rate 15% among 420,000; also: nearly all actives have a fitted effect of over 55% in size
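Compound effects on proliferation are scored in DT40 Tdp1-/-;hTDP1 cells in the absence of CPT. ATP levels (CellTiter-Glo luminescence) are recorded after a ≥48 hr, 37 °C incubation.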
DT40 TDP1 CPT = DT40-hTDP1 cell growth loss with CPT; chicken DT40 Tdp1-/-;hTDP1 cells + 20 nM CPT, ATP luminescence, 48 h; Potency, µM (top dose mostly 46.2 µM), actives largely listed as inhibitors; hit rate 12% among 420,000; AID 686979; also: nearly all actives have a fitted effect of over 55% in size
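Chicken DT40 Tdp1-/- cells stably complemented with human TDP1 were seeded at 400 cells/well in medium containing 20 nM camptothecin, exposed to pin-transferred compounds, and grown at 37 °C for at least 48 hr. Viability was read as ATP luminescence.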
Hits are given with their value; – = inactive; ? = inconclusive; · = no result shown; [ ] = dose if it differs, or a comment. Calls follow the shape of the dose curve; as a rule, active = well fitted curve in the direction sought with a large enough effect; inconclusive = small, poorly fitted or top-dose-only effect, or another doubt; inactive = no such curve, though single readings can be large; an effect the other way counts as inactive or inconclusive.

SMILES | VP16 counter | TDP1 inh | RORgamma inh | DT40 TDP1 no CPT | DT40 TDP1 CPT
CCOc1ccccc1NC(=O)c1cn(C2CCCCC2)c(=O)c2c1c1ccccc1n2C | · | – | · | ? | ?
O=C1C=C(C#Cc2ccc(Oc3ccccc3)cc2)C[C@@H](c2ccc(F)cc2)C1 | · | · | · | 12µM | 16µM
Cc1cc(C)c2nccc(/C=C/c3ccc(N(C)C)cc3)c2c1 | · | · | · | 10µM | 11µM
O=C(c1cccc(F)c1)N1CCC2(CC1)CCN(c1cccc(-c3ccccc3)c1)CC2 | – | · | – | 16µM | ?
Cc1nc(NCCN2CCOCC2)c2nnn(Cc3ccccc3Cl)c2n1 | – | – | – | – | –
Cc1cc2c(c(-c3cnccn3)c1)OC(CNC(=O)c1cc(C(C)C)[nH]n1)C2 (centres undefined) | · | · | · | – | –
CC(NC(=S)NCCN1CCOCC1)C12CC3CC(CC(C3)C1)C2 (centres undefined) | –[10 µM] | – | 5µM | ? | ?
CCc1ccccc1NC(=O)CN(c1ccccc1)S(=O)(=O)c1ccsc1C(=O)OC | · | – | · | 18µM | 16µM
CC(=O)N(C)c1ccc(N=Cc2c(O)ccc3ccccc23)cc1 | ? | · | 11µM | – | –
N#Cc1ccc(C(=O)OCC(=O)NC2CCCC2)cc1 | – | · | – | – | –
CN(C)c1cc[n+](CC(=O)c2ccc(Br)cc2)cc1 | – | – | – | ? | 16µM
Cc1cc2n(n1)C(c1cn(-c3ccccc3)nc1C)Nc1c(C)cccc1-2 (centres undefined) | – | – | ? | – | –
Cn1ncc(-c2ccno2)c1C(=O)O | – | – | – | – | –
CCCCn1nc(NC(=O)c2cccs2)c2cc3ccccc3nc21 | – | · | – | 18µM | 21µM
CCOC(=O)c1c(NC(=O)COc2cccc3c2CCN(CC)C3=O)sc2c1CCC2 | – | – | – | 8.2µM | ?
COc1ccc(N2C(=O)CC(Sc3ccccc3C(=O)O)C2=O)c([N+](=O)[O-])c1 (centres undefined) | – | – | ? | ? | ?
Fc1ccc(NC(=S)N/N=C/c2ccc(F)c(F)c2)c(F)c1 | 2.5µM | – | 1.1µM | – | –
O=c1[nH]cc(S(=O)(=O)NCc2ccccc2)c(=O)[nH]1 | – | – | – | – | –
Cc1ccc(S(=O)(=O)N(CC(=O)NCc2ccco2)Cc2ccc(F)cc2)cc1 | – | – | ? | – | –
CC1(C(=O)NCc2ccc(F)c(F)c2)Cc2c(-c3ccccc3)ccnc2O1 (centres undefined) | · | · | · | 6.51µM | 10.3µM
COc1cc(/C=C/C(=O)OCC(=O)NCc2ccco2)cc(OC)c1OC | – | – | – | – | –
O=C(Nc1nc2c(Cl)ccc(Cl)c2s1)C1CC1 | – | · | – | – | –
COC(=O)c1ccc(CSc2nc3ccccc3c(=O)n2C)o1 | – | – | – | ? | 14.6µM
Cc1ccccc1CN1C(=O)c2ccccc2Sc2ccc(C(=O)NCc3cccs3)cc21 | · | – | · | 23.1µM | 23.1µM
COc1ccc(-c2csc(=NCCO)n2-c2ccccc2)cc1 | – | · | ? | 18µM | ?
SMILES | VP16 counter | TDP1 inh | RORgamma inh | DT40 TDP1 no CPT | DT40 TDP1 CPT
CCOC(=O)c1[nH]c2ccc(F)cc2c1NC(=O)c1ccccc1C(=O)O | – | · | – | – | –
Cc1ccc(S(=O)(=O)N2CCc3cc(C(=O)N(C)Cc4ccccc4)ccc32)cc1 | · | – | · | 13µM | 14.6µM
Cc1ccccc1OCC(=O)Nc1ccccc1NC(=O)c1ccco1 | – | – | – | – | –
CCN(CC)CC(=O)Nc1c(C#N)cnn1-c1ccccc1 | – | · | – | – | –
COc1ccc(C(=O)N2CCN(c3nc4cc(C)ccc4cc3C#N)CC2)c(OC)c1 | – | – | – | 16µM | 16µM
O=[N+]([O-])c1ccc(C=NNc2ccc(S(=O)(=O)O)cc2)cc1 | · | · | · | – | –
c1ccc(-c2csc3ncnc(-n4cnc5ccccc54)c23)cc1 | – | – | – | ? | ?
CCOc1ccc(CCNC(=O)Cn2ccc3cc(S(=O)(=O)N4CCCC4)ccc32)cc1 | – | – | – | ? | ?
CCC(=O)NC(=S)Nc1ccc(N2CCN(C(=O)c3ccc(Cl)cc3)CC2)cc1 | – | – | – | ? | 20.6µM
CCC(CC)NC(=O)COC(=O)c1cc(Br)ccc1Cl | – | – | –[10 µM] | – | –
Cc1ccc(C(=O)NC(=S)N(C)C2CCCCC2)cc1Br | 0.5µM | – | 0.22µM | · | ·
COc1ccc(N=Cc2c(O)c3ccccc3n2C(C)=O)cc1 | – | · | – | 20.6µM | ?
O=C(N/N=C/c1ccc[nH]1)c1ccccc1[N+](=O)[O-] | – | – | ? | – | –
CCOc1ccc(NC(=O)C2CCN(S(=O)(=O)c3c(C)noc3/C=C/c3c(C)cc(C)cc3C)CC2)cc1 | · | – | · | 6.51µM | 9.2µM
C/C(=N\Nc1ncc(Br)cn1)c1cccc([N+](=O)[O-])c1 | – | · | – | – | –
Cc1cc(O)c(C(C)C)cc1C1(c2cc(C(C)C)c(O)cc2C)OC(=O)c2ccccc21 | 12.6µM | – | ? | 9.2µM | 14.6µM
CCn1nnnc1NCc1ccc(OCc2ccc(F)cc2Cl)c(OC)c1 | – | – | ? | ? | ?
COc1ccccc1NC(=O)Nc1nc(CC(=O)N2CCN(c3ccc(F)cc3)CC2)cs1 | · | – | · | ? | ?
COc1ccc(C2C(=O)N(C3CCCCC3)CC(=O)N2Cc2ccc3c(c2)OCO3)cc1 (centres undefined) | – | – | – | ? | ?
O=C(Nc1nc(-c2ccccc2)cs1)c1ccc(Br)o1 | – | – | – | ? | ?
O=S(=O)(/C=C/c1ccccc1)Nc1ccc(N2CCOCC2)cc1 | – | – | – | ? | ?
CCN1C(=O)C(CC(=O)Nc2ccc(F)cc2)N(CCCN2CCN(c3ccc(F)cc3)CC2)C1=S (centres undefined) | ? | – | – | 15µM | 15µM
CCCc1cnc2c(c1SCc1ccc(C(F)(F)F)cc1)c(=O)n(C)c(=O)n2C | · | – | · | 21µM | ?
CN(C)CCN(C(=O)c1ccc2ccccc2c1)c1nc2cc3c(cc2s1)OCO3 | · | · | · | 23.1µM | ?
CCOc1ccc(CNC(=O)c2ccc(CSc3nc4ccncc4n3Cc3ccc(F)cc3)cc2)cc1 | · | – | · | ? | ?
SMILES | VP16 counter | TDP1 inh | RORgamma inh | DT40 TDP1 no CPT | DT40 TDP1 CPT
O=C(N/N=C/c1cc2c(cc1Br)OCO2)c1c[nH]c2ccccc12 | – | – | ? | 20.6µM | ?
CCc1cnc2c(c1SCC(=O)Nc1ccc(C(=O)OC)cc1)c(=O)n(C)c(=O)n2C | · | – | · | – | –
Cc1ccc(C)c(CN2CCC(CNC(=O)Nc3ccc(Cl)cc3)CC2)c1 | – | · | – | ? | 20.6µM
Cc1ccnc(NC(=O)COC(=O)c2ccc(F)cc2F)n1 | – | · | – | – | –
Cc1ccc(S(=O)(=O)NCc2ccccc2)cc1C(=O)NCc1ccccn1 | – | – | – | – | –
Cc1ccc2cc(C#N)c(N3CCN(C(=O)c4ccccc4)CC3)nc2c1 | – | – | – | 10µM | 21µM
COc1cc(/C=N/N=C(/N)c2nonc2N)cc(Br)c1OCc1ccccc1C | ? | – | ? | ? | ?
O=C(CSc1cccc[n+]1[O-])NC1CCCCCCC1 | – | – | – | – | –
